Assay outcomes: PubChem, National Center for Advancing Translational Sciences (NCATS)
Rows were chosen to be rich in hits. Some 7.4% of all compounds tested hit in one or more screens of this group.
ELG1 genotoxic: inducers of genotoxicity in HEK293T ELG1-luciferase cells | HEK293T ELG1-luciferase reporter, luminescence, 16 h | Potency, µM (doses to about 46 µM), for inactives: top-dose activity change, positive = activation, usual class: activators | 1.3% of 330,000 active | AID 504466; note: % of control where 0% means no effect; nearly all actives have a fitted effect of over 60% in size
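Quantitative HTS format in 1536-well plates. HEK293T ELG1-luciferase reporter cells receive test compound and are incubated 16 hr at 37 °C, 5% CO2; ONE-Glo added, 30 min room temperature, then luminescence read.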
Rab9 prom act: activates the Rab9 promoter; Huh7 Rab9 promoter-luciferase reporter, luminescence, 24 h; Potency, µM (series often up to 9.22 µM), without a hit: top-dose activation, negative = inhibition, most hits filed as activators; 2.8% of 320,000 active; note: % of control where 0% means no effect; nearly all actives have a fitted effect of over 60% in size
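Using Huh7 cells stably transfected with Rab9 promoter–luciferase, compounds were incubated 24 h at 37 °C, 5% CO2; luciferase luminescence was read 10 min after reagent addition.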
NPC1 promoter act: NPC1 promoter activation. Huh7 NPC1 promoter luciferase reporter, 24 h. Potency, µM (titrated, usually from 9.22 µM), without a hit: at the top dose activation, usual class: activators. 2.4% of 320,000 active; note: % of control where 0% means no effect; nearly all actives have a fitted effect of over 60% in size
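In 1536-well qHTS, Huh7 cells harboring an NPC1 promoter–luciferase construct received compound for 24 h; activation was quantified by luminescence following luciferase reagent addition.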
FLuc counter: inhibits or activates purified firefly luciferase, miR-21 counter-screen. AID 588342. P08659. Potency, µM (series often up to 57.5 µM), for the others: at the top dose activity change, negative = inhibition, hits mostly inhibitors. purified FLuc, Km substrates, luminescence inhibition. 6.9% of 360,000 active;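 note: plate controls were vehicle for no effect and reference inhibitor for full effect; nearly all actives have a fitted effect of over 55% in size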
Target sequence (P08659 whole entry, looked up): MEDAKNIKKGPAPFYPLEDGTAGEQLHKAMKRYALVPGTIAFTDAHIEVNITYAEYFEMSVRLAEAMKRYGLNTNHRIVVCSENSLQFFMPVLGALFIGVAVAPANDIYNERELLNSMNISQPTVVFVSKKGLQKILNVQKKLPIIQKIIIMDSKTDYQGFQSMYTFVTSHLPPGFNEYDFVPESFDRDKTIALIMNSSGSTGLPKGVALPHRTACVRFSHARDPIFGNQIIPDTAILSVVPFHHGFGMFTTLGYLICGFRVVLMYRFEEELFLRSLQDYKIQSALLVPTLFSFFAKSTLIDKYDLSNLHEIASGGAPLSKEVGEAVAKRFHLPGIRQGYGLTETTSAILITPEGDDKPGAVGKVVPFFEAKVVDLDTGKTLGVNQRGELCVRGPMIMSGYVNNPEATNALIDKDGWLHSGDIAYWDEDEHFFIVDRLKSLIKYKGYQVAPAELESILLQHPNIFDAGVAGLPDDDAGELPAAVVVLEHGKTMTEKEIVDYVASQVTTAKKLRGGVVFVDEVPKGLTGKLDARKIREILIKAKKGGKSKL
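Purified P. pyralis luciferase, 10 nM final, with Km-level 10 uM D-luciferin and 10 uM ATP in 50 mM Tris acetate pH 7.5, 10 mM Mg acetate, 0.01% Tween-20, 0.05% BSA; 6-point qHTS titration about 60 µM downward; luminescence read.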
SMN2 splice up: SMN2 splice variant enhancement; HEK293 SMN2-luciferase splicing reporter, luminescence, 30-36 h; Potency, µM (highest dose often 46.1 µM), inactives show at the highest dose activity change, positive = activation, actives largely listed as activators; 2.8% of 210,000 active; note: % of control where 0% means no effect; nearly all actives have a fitted effect of over 55% in size
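HEK293 cells carry an SMN2 minigene-luciferase reporter in which exon 7 inclusion puts luciferase in frame. Cells were seeded at 2000 cells/well, attached for 10-12 hours, then exposed to compounds for 30-36 hours at 37C before ONE-Glo luminescence.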
An asterisk follows results filed as active; ? = inconclusive; . = no result shown; [ ] = another dose, or the depositor's remark. Calls come from the whole dose curve; as a rule, active = well fitted curve in the direction sought with a large enough effect; inconclusive = small, poorly fitted or top-dose-only effect, or another doubt; inactive = no such curve, though single readings can be large; an effect the other way counts as inactive or inconclusive. Potency is the fitted concentration of half-maximal effect.

SMILES	ELG1 genotoxic	Rab9 prom act	NPC1 promoter act	FLuc counter	SMN2 splice up
Cc1cc(C(=O)CSc2nnnn2C)c(C)n1-c1ccc2c(c1)OCCO2	10µM*	2.51µM*	3.16µM*	23.9µM*	?
COc1ccccc1/C=C1\SC(=S)N(CCC(=O)Nc2ccc(C(=O)O)c(O)c2)C1=O	4.2%	4.6%	-1.2%	6.01µM*	.
CCc1ccc(C(=O)Nn2cnc3ccccc3c2=O)cc1	?	2.24µM*	2.51µM*	8.49µM*	.
COc1ccc(-c2cc(C(=O)Nc3ccccc3F)on2)cc1	?	3.16µM*	0.7%	-17.1%	?
C#CC(C)OC(=O)Nc1cnccc1C(F)(F)F (configuration not stated)	-2.8%	2.6%	0.4%	-2.0%	.
O=C1OC(c2ccc(Br)cc2)=N/C1=C\N1CCCCC1	14.6µM*	2.51µM*	2.24µM*	?	12.6µM*
Cc1nc2ccn(Cc3cccs3)c(=O)c2cc1C(=O)N1CCN(c2ccccc2F)CC1	.	.	.	-5.0%	.
COc1cccc(OCCOc2ccc(/C=C3/SC(=S)NC3=O)cc2)c1	0.6%	4.7%	1.9%	?	.
CC(C)c1ccc(-c2cc(C(=O)N3N=C(C(F)F)CC3(O)C(F)F)c3ccccc3n2)cc1 (configuration not stated)	?	?	?	1.51µM*	?
Cc1cc(OCC(=O)Nc2nc3c(s2)CCCC3)cc(C)c1Cl	.	.	.	-10.1%	.
Cc1ccc(OCC(=O)Nc2cc(NC(=O)COc3ccc(C)c(C)c3)cc(C(=O)O)c2)cc1C	10.2%	0.6%	-6.9%	?	.
CC(=O)c1cnc2cc(-c3ccccc3)nn2c1C	2.24µM*	1.41µM*	2.51µM*	2.39µM*	15.8µM*
COc1cccc([C@@H]2Oc3ccc(Br)cc3C[C@H]2OC(=O)Nc2ccc(OC(F)F)cc2)c1	.	.	.	.	0.4%
CCOC(=O)c1cnc(SCc2cccc(C)c2)nc1N	16.4µM*	29.7%	28.5%	?	?
CCOc1cc(C(=S)N2CCCCC2)ccc1OCC(=O)NCc1ccccc1	0.5%	-5.8%	0.8%	16.9µM*	-26.2%
CCc1ccc(NC(=O)CN2CCc3ccccc3C2)cc1	?	11.8%	5.7%	23.9µM*	-15.5%
CN(CC(=O)O)Cc1nc2ccccc2[nH]1	?	-3.3%	0.8%	21.3µM*	0.7%
Clc1ccc(/C=N/Nc2nc(Cl)nc3ccccc23)cc1	?	14.7%	2.8%	13.5µM*	28.8%
Nn1c(COc2ccc(Cl)cc2)nc2ccccc2c1=O	?	?	?	?	14.1µM*
Cc1ccc2oc(-c3cccc(NC(=O)/C=C/c4cccc([N+](=O)[O-])c4)c3C)nc2c1	-0.3%	4.47µM*	?	3.38µM*	12.6µM*
O=C(N/N=C/c1cc(Cl)cc([N+](=O)[O-])c1O)c1cccc(S(=O)(=O)N2CCOCC2)c1	0.4%	-1.3%	-2.3%	-0.3%	.
O=C(CSc1nnc(SCc2ccc(Cl)cc2)s1)N/N=C/c1c[nH]c2ccccc12	10.2%	-2.9%	7.3%	-4.7%	-22.3%
O=C(O)c1ccc(C(=O)O)c(C(=O)c2ccc(NC(=O)c3ccccc3)cc2)c1	-2.3%	-1.3%	-4.7%	19µM*	.
C/C(=N\Nc1cc(C)nc(-c2ccccc2O)n1)c1ccccc1	-8.3%	-2.8%	-1.3%	9.53µM*	-21.0%
CC(=O)N1CCSc2ccc(S(=O)(=O)NCCc3ccc(Cl)cc3)cc21	-6.9%	-14.2%	-4.2%	0.1%	.
SMILES	ELG1 genotoxic	Rab9 prom act	NPC1 promoter act	FLuc counter	SMN2 splice up
COc1ccc(-c2cc(C(=O)N/N=C/c3cccnc3)c3ccccc3n2)cc1	3.2%	23.6%	2.9%	1.07µM*	.
O=C(OCc1nnc(-c2ccccc2)o1)c1cccc(-n2cnnn2)c1	4.0%	7.7%	0.6%	4.5%	.
O=C(Nc1ccc(N2CCCC2)cc1)C(c1ccccc1)c1ccccc1	3.0%	-4.3%	-2.3%	2.5%	-12.9%
O=C(COc1ccc(Cl)cc1Br)NCC(c1ccco1)N1CCCC1 (configuration not stated)	-0.5%	-2.6%	-1.5%	?	.
COC(=O)CCC(=O)c1ccn(S(=O)(=O)c2ccccc2)c1	3.3%	-0.5%	-4.9%	-2.8%	.
COC(=O)c1ccc(-c2ccc(/C=N/N3C(=O)C4C5C=CC(CC5)C4C3=O)o2)cc1 (configuration not stated)	-6.9%	3.16µM*	3.16µM*	23.9µM*	5.01µM*
Cc1ccsc1C(=O)Nc1nc2ccccc2[nH]1	1.16µM*	0.355µM*	0.631µM*	1.69µM*	.
O=C1C(C=NCc2ccncc2)=C(O)c2ccccc21	13.7%	18.5%	-0.3%	-14.9%	10.8%
O=Cc1cccc(OCc2cccc3ccccc23)c1	?	3.98µM*	2.82µM*	26.9µM*	.
CCN(CCCNC(=O)c1ccc(Sc2ccc(F)cc2)c(NC(C)=O)c1)c1ccccc1	.	.	.	-24.4%	.
O=C(NCc1cccnc1)c1ccc(Cl)cc1[N+](=O)[O-]	3.1%	-8.3%	-2.0%	3.2%	?
COc1ccc(/C(N)=N/OC(=O)c2cccs2)cc1OC	3.0%	-11.3%	-7.4%	4.9%	.
CC(C)[C@@H](CO)NC(=O)c1ccc2c3n(nc2c1)-c1ccccc1CO3	?	?	0.501µM*	1.69µM*	.
CC(=O)c1cnc2nc(SCc3ccccc3)nn2c1C	?	3.55µM*	4.47µM*	.	.
N#CCC(=O)Nc1ccc(C(=O)OCC(=O)c2ccc3c(c2)OCO3)cc1	12.2%	3.98µM*	?	?	.
C=C(C)C(=O)Nc1nnc(-c2cccs2)s1	8.7%	-2.1%	0.1%	16.9µM*	-3.0%
Cc1ccc2c(c1)N(C(C)C(=O)NCc1ccc3c(c1)OCO3)C(=O)CO2 (configuration not stated)	0.0%	-2.7%	-3.4%	-6.1%	.
Cc1[nH]c2ccccc2c1/C=N/Nc1cccc(C(=O)O)c1	?	2µM*	1.58µM*	2.69µM*	.
O=C(/C=C/c1ccoc1)c1ccccc1O	?	-2.6%	-2.8%	9.53µM*	-6.9%
COC(=O)c1ccc(NC(=O)CSc2nc3ccc(OC)cc3[nH]2)cc1	.	.	.	-7.3%	-14.6%
COc1ccc(OC)c(NC(=O)c2ccc3c(c2)OCO3)c1	7.9%	12.9%	15.2%	21.3µM*	.
COc1ccccc1-c1cc(C(=O)NCCc2ccccc2)no1	13µM*	3.55µM*	?	9.53µM*	25.1µM*
Cc1ccc(S(=O)(=O)N/N=C/c2cc([N+](=O)[O-])ccc2O)cc1[N+](=O)[O-]	9.7%	2.1%	-3.3%	13.5µM*	-20.4%
CCN1CCN(C(=O)Cn2ncc3c4ccccc4n(Cc4c(C)cc(C)cc4C)c3c2=O)CC1	.	.	.	-8.5%	2.1%
